# The panel holds about 83,000 compounds, 20% with a hit somewhere; the sample as a whole holds those more often.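 48-hour exposure, single concentration, 96-well plates; percent growth endpoint where 0 means no net growth. Active: below 10.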 Activity calls are given as the source filed them.
# Tested on: M14 melanoma
# Test: NCI-60 one-dose screen, 48 h (100 = growth as untreated, 0 = no growth, -100 = all killed)
# Conditions: 10 µM unless noted
row,Compound,growth
1,O=C(c1nc2ccccc2[nH]1)C1C(c2ccc(F)cc2)C2CC3CCCCC3N2[C@@]12C(=O)Nc1ccc(Cl)cc12 (some centres undefined),40.7% (inactive)
2,COc1ccc(/C=C/C(=O)c2ccc3cc(OC)c(OC)cc3c2)cc1OC,64.2% (inactive)
3,O=c1oc2ccc(F)cc2c(=O)n1-c1ccc(Br)cc1F,-2.25% (active)
4,COc1cc(/C=C2\CN(S(=O)(=O)c3ccccc3)C/C(=C\c3cc(CN4CCCC4)c(O)c(OC)c3)C2=O)cc(CN2CCCC2)c1O,-19.2% (active)
5,CC(C)C[C@H](C(=O)N[C@@H](C)C(N)=O)N1CC=CCN(O)S1(=O)=O,108% [5 µM] (inactive)
6,CN(C)CCCNCc1ccc(-c2ccc(F)c(Cl)c2)o1,-80.9% (active)
7,O=c1oc2ccc(-c3ccc(F)cc3F)cc2c(=O)n1-c1cccc(C(F)(F)F)c1,18.3% (inactive)
8,O=C(N=Nc1c(O)[nH]c2ccccc12)c1oc2ccccc2c1CN1CCN(c2ccccc2)CC1,-8.59% (active)
9,O=C(Nc1ccc(Br)cc1F)c1cc(F)ccc1O,-11.3% (active)
10,COc1cc(NC(=O)CCSc2nc3ccccc3c(=O)n2Cc2ccccc2)cc(OC)c1OC,94.7% (inactive)
11,O=C(Nc1ccc(I)cc1F)c1cc(F)ccc1O,-14.5% (active)
12,COc1nccc2cc3c(=O)n4c(cc5ccccc54)c(=O)n3c12,97.2% (inactive)
13,O=C(COc1cc(O)c2c(=O)cc(-c3ccccc3)oc2c1)Nc1ccccc1,85.4% (inactive)
14,O=c1oc2ccc(-c3ccc(F)cc3F)cc2c(=O)n1-c1ccc(Cl)c(C(F)(F)F)c1,21.5% (inactive)
